# Assay results published in publication PMC12670160, “A drug-repurposing screen of FDA- and EMA-approved drugs identifies two NF-κB inhibitors active against eumycetoma” (Journal of Antimicrobial Chemotherapy, 2025).
# Where a name gives a salt, the structure may show the parent alone. Out of some 5,300 compounds screened, about 130 (2.5%) showed an effect of 50% or more. Many of the other results were omitted from the sample, so strong results are more common in it than they were.
# Test system: M. mycetomatis strain mm55
# Conditions: primary screen, metabolic activity vs growth control; 96 h, 2 µM; inhibitor
row,SMILES,% viability [%]
1,"COC(=O)[C@H]1[C@@H](C)[C@@H](OC)C=CO[C@@]2(C)Oc3c(C)c(O)c4c(O)c(cc(O)c4c3C2=O)NC(=O)/C(C)=C\C=C/[C@@H](C)[C@@H](O)[C@@H](C)[C@H](O)[C@@H]1C [ONC0003453, rifamycin sv sodium salt]",53.39
2,"CC(CNC1CCCCC1)OC(=O)c1ccccc1 (centres unmarked) [ONC0002941, hexylcaine]",55.94
3,"COc1cc2nc(N3CCCN(C)CC3)nc(NC3CCN(Cc4ccccc4)CC3)c2cc1OC [ONC0004534, bix 01294]",44.63
4,"CC(C)(O)c1ccn2c(-c3ccc(F)c(-c4ccc(F)cc4C#N)c3)cnc2c1F [ONC0001920, tp003]",78.09
5,"CC(=O)OC1[C@@H](N2CC[N+](C)(C)CC2)C[C@H]2[C@@H]3CC[C@H]4C[C@H](OC(C)=O)[C@@H](N5CC[N+](C)(C)CC5)C[C@]4(C)[C@H]3CC[C@]12C (stereo partly drawn) [ONC0001992, pipecuronium]",103.5
6,"CCCCn1c(-c2ccccc2)nc(-c2ccccc2)c1CN(Cc1ccc2c(c1)OCO2)Cc1ccc2c(c1)OCO2 [ONC0002511, ndt9513727]",38.93
7,"CNCCc1c[nH]cn1 [ONC0002580, nalphamethylhistaminedihydrochloride]",77.02
8,"COc1ccc(NS(=O)(=O)c2ccc(N=Nc3ccc(O)c(C(=O)O)c3)cc2)nn1 [ONC0003399, salazodine]",47.95
9,"Cc1cccc(C)c1NC(=O)CN1CCN(CCCC(c2ccc(F)cc2)c2ccc(F)cc2)CC1 [ONC0002360, lidoflazine]",112.8
10,"COc1ccc(NS(=O)(=O)c2sc3ccc(Cl)cc3c2C)cc1N1CCNCC1 [ONC0005236, sb 271046]",123.6
11,"COc1cccc2c1C(=O)c1c(O)c3c(c(O)c1C2=O)C[C@@](O)(C(=O)CO)C[C@@H]3O[C@H]1C[C@H](N)[C@@H](O)[C@H](C)O1 [ONC0004636, epirubicin hydrochloride]",92.65
12,N#C/C(=C1/SCC(c2ccccc2Cl)S1)n1ccnc1 (centres unmarked) [Lanoconazole],3.92
13,"NS(=O)(=O)NCCNc1nonc1C(=NO)Nc1ccc(F)c(Br)c1 [ONC0005250, epacadostat incb024360]",130.3
14,"C[C@@]12CC[C@@H]3[C@@](CC[C@H]4[C@@]3(C)CCC[C@@]4(C)C(=O)O)(CC1=O)C2 [ONC0002858, isosteviol]",83.56
15,"C=C(Nc1ccc(OCC)cc1)Nc1ccc(OCC)cc1 [ONC0005342, phenacaine]",118.6
16,"C[N+]1(C)CCC(OC(=O)C(c2ccccc2)c2ccccc2)CC1 [ONC0003592, 4damp]",92.53

row,SMILES,% viability [%]
1,"c1ccc(-c2ncc(CN3CCN(c4ncccn4)CC3)[nH]2)cc1 [ONC0000007, ngd941]",130.5
2,"FC(F)(F)Oc1ccc2[nH]c(-c3ccc(OCCOCCOc4ccc(-c5nc6cc(OC(F)(F)F)ccc6[nH]5)nc4)cn3)nc2c1 [ONC0000980, ai1049]",83.7
3,"CCO/N=C(/C(=O)N[C@@H]1C(=O)N2C(C(=O)O)=C(Sc3nc(-c4cc[n+](C)cc4)cs3)CS[C@H]12)c1nsc(NP(=O)(O)O)n1 [ONC0002991, ceftarolinefosamil]",80.17
4,"COc1cc2c(NC3CCN(C)CC3)nc(N3CCCN(C)CC3)nc2cc1OCCOCCN(C)C [ONC0002054, unc0321]",65.32
5,"O=c1[nH]ccc2cc(OC3CCNCC3)ccc12 [ONC0001198, sar407899 hydrochloride]",94.6
6,"NCC(=O)CCC(=O)O [ONC0004291, aminolevulinic acid hydrochloride]",48.43
7,"Oc1cc2c(cc1O)C(Cc1cccc3ccccc13)NCC2 (centres unmarked) [ONC0001928, ys49]",88.3
8,"CC(C)C(=O)SCCCCC[C@H](NC(=O)OC(C)(C)C)C(=O)NC12CC3CC(CC(C3)C1)C2 [ONC0002528, tcshdac620b]",72.9
9,"Cc1c(N)nc([C@H](CC(N)=O)NC[C@H](N)C(N)=O)nc1C(=O)N[C@H](C(=O)N[C@H](C)[C@@H](O)[C@H](C)C(=O)N[C@H](C(=O)NCCc1nc(-c2nc(C(=O)NCCC[S+](C)C)cs2)cs1)[C@@H](C)O)[C@@H](O[C@@H]1O[C@@H](CO)[C@@H](O)[C@H](O)[C@@H]1O[C@H]1O[C@H](CO)[C@@H](O)[C@H](OC(N)=O)[C@@H]1O)c1c[nH]cn1 [ONC0004316, bleomycin sulfate]",4.137
10,"Nc1nccc(/C=C/c2ccccc2)n1 [ONC0001621, tcn238]",73.65
11,"CC[C@]12CCCN3CCc4c(n(c5ccccc45)[C@@](O)(C(=O)OC)C1)[C@@H]32 [ONC0003425, vincamine]",89.22
12,"Nc1ncnc2c1ncn2[C@H]1O[C@@H](C(=O)N2CCN(CC(=O)Nc3cccc4c3CNC4=O)CC2)[C@H](O)[C@@H]1O [ONC0001619, eb47]",55.83
13,"O=C(CCCS)NC1CCN(C(=O)COc2ccc(Cl)cc2Cl)CC1 [ONC0005166, krasg12c inhibitor 6]",98.75
14,"O=c1[nH]c(=O)n([C@H]2C[C@H](O)[C@@H](CO)O2)cc1Br [ONC0001774, 5brdu]",105.2
15,"NC[C@@H]1O[C@H](O[C@H]2[C@@H](O)[C@H](O[C@@H]3[C@@H](O)[C@H](N)C[C@H](N)[C@H]3O[C@H]3O[C@H](CO)[C@@H](O)[C@H](O)[C@H]3N)O[C@@H]2CO)[C@H](N)[C@@H](O)[C@@H]1O [ONC0005310, paromomycin]",134.8
16,"c1cnc2cc3c(cc2n1)C1CNCC3C1 [ONC0004813, varenicline tartrate]",83.4
